The results in this text go back to the supplement of paper PMC6658780.

SMILES strings stand for the structures. Structures can show the parent of a compound that is named as a salt. ± gives the standard deviation of the averaged measurements.

For one experiment, the system named is Klebsiella pneumoniae NCTC-13439. Nature of the experiment: percent growth inhibition of drug + antibiotic vs DMSO control; higher = more growth inhibition. Conditions: antibiotic (0.125x MIC): ciprofloxacin; 7 µM.
For `Cc1nc2n(c(=O)c1CCN1CCC(c3noc4cc(F)ccc34)CC1)CCCC2` [Risperidone], the percent growth inhibition worked out at 15.5 ± 4.5%.

With `NC(=O)N/N=C/c1ccc([N+](=O)[O-])o1` [Nitrofural], the percent growth inhibition came to 10.1 ± 18%.

Regarding `O=C(OCC(O)CO)c1ccccc1Nc1ccnc2cc(Cl)ccc12` (centres undefined) [Glafenine hydrochloride], the percent growth inhibition worked out at 6.41 ± 16%.

`CCN1CCN(c2cc3c(cc2F)c(=O)c(C(=O)O)cn3C2CC2)CC1` [Enrofloxacin]: the percent growth inhibition was found to be 7.59 ± 7.8%.

Consider `NC1CCN(c2c(F)cc3c(=O)c(C(=O)O)cn(C4CC4)c3c2Cl)C1` (centres undefined) [Clinafloxacin], for which the percent growth inhibition came out at 13.8 ± 8.5%.

For the molecule `COc1c(N2CCNC(C)C2)c(F)cc2c(=O)c(C(=O)O)cn(C3CC3)c12` (centres undefined) [Gatifloxacin], the percent growth inhibition was determined as 26.2 ± 8.2%.

Regarding `COc1c(N2C[C@@H]3CCCN[C@@H]3C2)c(F)cc2c(=O)c(C(=O)O)cn(C3CC3)c12` [Moxifloxacin], the percent growth inhibition amounted to 25.8 ± 7.3%.

As to `Cc1c(F)c(N2CCNC(C)C2)cc2c1c(=O)c(C(=O)O)cn2C1CC1` (centres undefined) [Grepafloxacin], the percent growth inhibition was 18.9 ± 3.6%.

Take `C#C[C@]1(OC(C)=O)CC[C@H]2[C@@H]3CCC4=CC(=NO)CC[C@@H]4[C@H]3CC[C@@]21CC` (mixture of isomers) [Norgestimate]: the percent growth inhibition was -7.59 ± 3.1%.

For the molecule `N=C(NCCCCCCNC(=N)NC(=N)Nc1ccc(Cl)cc1)NC(=N)Nc1ccc(Cl)cc1` [Chlorhexidine], the percent growth inhibition turned out to be 38.3 ± 1.2%.

Turning to `CC(=O)CCCCn1c(=O)c2c(ncn2C)n(C)c1=O` [Pentoxifylline], the percent growth inhibition came to 2.24 ± 1.5%.

On to `NC1CCN(c2nc3c(cc2F)c(=O)c(C(=O)O)cn3-c2ccc(F)cc2F)C1` (centres undefined) [Tosufloxacin hydrochloride], for which the percent growth inhibition was 88.1 ± 8.8%.

Staying with this experiment, now noted: antibiotic (0.125x MIC): ciprofloxacin; 20 µM.
As to `Cc1nc2n(c(=O)c1CCN1CCC(c3noc4cc(F)ccc34)CC1)CCCC2` [Risperidone], the percent growth inhibition is -11.1 ± 3%.

For the molecule `NC(=O)N/N=C/c1ccc([N+](=O)[O-])o1` [Nitrofural], the percent growth inhibition stood at 16.3 ± 2.7%.

On to `O=C(OCC(O)CO)c1ccccc1Nc1ccnc2cc(Cl)ccc12` (centres undefined) [Glafenine hydrochloride], for which the percent growth inhibition was determined as 5.01 ± 4.3%.

For the molecule `CCN1CCN(c2cc3c(cc2F)c(=O)c(C(=O)O)cn3C2CC2)CC1` [Enrofloxacin], the percent growth inhibition came to 73.1 ± 13%.

For `NC1CCN(c2c(F)cc3c(=O)c(C(=O)O)cn(C4CC4)c3c2Cl)C1` (centres undefined) [Clinafloxacin], the percent growth inhibition worked out at 93.36 ± 0.75%.

Turning to `COc1c(N2CCNC(C)C2)c(F)cc2c(=O)c(C(=O)O)cn(C3CC3)c12` (centres undefined) [Gatifloxacin], the percent growth inhibition is 96.7 ± 1.2%.

`COc1c(N2C[C@@H]3CCCN[C@@H]3C2)c(F)cc2c(=O)c(C(=O)O)cn(C3CC3)c12` [Moxifloxacin]: the percent growth inhibition was 99.24 ± 0.54%.

Turning to `Cc1c(F)c(N2CCNC(C)C2)cc2c1c(=O)c(C(=O)O)cn2C1CC1` (centres undefined) [Grepafloxacin], the percent growth inhibition came out at 51.2 ± 18%.

`C#C[C@]1(OC(C)=O)CC[C@H]2[C@@H]3CCC4=CC(=NO)CC[C@@H]4[C@H]3CC[C@@]21CC` (mixture of isomers) [Norgestimate]: the percent growth inhibition stood at 4.4 ± 13%.

Turning to `N=C(NCCCCCCNC(=N)NC(=N)Nc1ccc(Cl)cc1)NC(=N)Nc1ccc(Cl)cc1` [Chlorhexidine], the percent growth inhibition came to 100.15 ± 0.021%.

Take `CC(=O)CCCCn1c(=O)c2c(ncn2C)n(C)c1=O` [Pentoxifylline]: the percent growth inhibition was determined as 5.4 ± 5.5%.

Consider `NC1CCN(c2nc3c(cc2F)c(=O)c(C(=O)O)cn3-c2ccc(F)cc2F)C1` (centres undefined) [Tosufloxacin hydrochloride], for which the percent growth inhibition turned out to be 99.03 ± 0.4%.
